Measured values as given in ChEMBL document CHEMBL1961873, “Compounds: GSK PKIS; Assays: Nanosyn kinase panel” (2012).

target: Calcium/calmodulin-dependent protein kinase type II subunit alpha (Homo sapiens) (UniProt Q9UQM7); conditions: at 1 µM;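 note: reported value is a mean percent inhibition of CAMK2A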
Sequence (Q9UQM7 whole entry): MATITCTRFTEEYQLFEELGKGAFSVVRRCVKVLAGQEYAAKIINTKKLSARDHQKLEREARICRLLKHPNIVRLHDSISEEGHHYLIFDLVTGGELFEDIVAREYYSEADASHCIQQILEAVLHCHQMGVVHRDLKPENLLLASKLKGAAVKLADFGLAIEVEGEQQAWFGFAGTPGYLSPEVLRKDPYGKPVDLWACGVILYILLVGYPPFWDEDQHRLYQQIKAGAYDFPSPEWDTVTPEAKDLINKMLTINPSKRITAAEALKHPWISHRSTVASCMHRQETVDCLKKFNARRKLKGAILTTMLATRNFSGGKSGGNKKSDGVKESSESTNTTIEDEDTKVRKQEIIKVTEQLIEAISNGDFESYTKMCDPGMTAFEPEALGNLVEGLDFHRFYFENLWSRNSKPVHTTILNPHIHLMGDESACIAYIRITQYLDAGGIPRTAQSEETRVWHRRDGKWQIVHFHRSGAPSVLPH

SMILES | inhibition [%]
COc1cc2ncn(-c3cc(OCCc4ccccc4)c(C(N)=O)s3)c2cc1OC | 2.38
NS(=O)(=O)c1ccc(N/N=C2\C(=O)Nc3ccc(C(=O)NCCCn4ccnc4)cc32)cc1 | 4.11
C/C(Nc1ccc(S(N)(=O)=O)cc1)=C1/C(=O)Nc2ccccc21 | -2.07
O=C1Nc2ccc(I)cc2C1=Cc1cc(Br)c(O)c(Br)c1 | 7.25
CN(c1ccc(NC(=O)Nc2c(Cl)cccc2Cl)cc1)c1ccnc(Nc2cccc(CS(C)(=O)=O)c2)n1 | 2.73
CN(C)CCOc1ccc(-c2cc(-c3ccc4c(c3)CCC4=NO)c(-c3ccncc3)o2)cc1 | 0.22
Cc1ccc(C(=O)NC2CCC2)cc1-c1ccc(C(=O)NCC2CC2)cc1 | 2.38
COc1ccc(-c2ccc3c(NC(=O)C4CC4)n[nH]c3n2)cc1 | 0.75
COc1ccc2ncn(-c3cc(O[C@H](C)c4ccccc4Cl)c(C(N)=O)s3)c2c1 | -1.4
NS(=O)(=O)c1ccc(Nc2cc(-c3ccc(O)c(F)c3)n[nH]2)cc1 | -4.72
COc1ccc(C2=C(N3CCc4ccccc43)C(=O)NC2=O)cc1 | 4.72
COc1cc2ncn(-c3cc(OCc4cccs4)c(C(N)=O)s3)c2cc1OC | 1.67
O=C(Nc1n[nH]c2nc(-c3ccc(O)cc3)c(Br)cc12)C1CC1 | 8.39
COc1cc(Nc2ncc3c(C)nc(-c4cccc(Oc5ccccc5)c4)n3n2)cc(OC)c1OC | 4.08
COc1cccc(/C=N/Nc2ncnc3c2cnn3-c2cccc(OC)c2)c1 | 1.28
COc1cc(Nc2ncc(-c3ccccc3)o2)cc(OC)c1OC | -0.38
COc1cc(N2CCN(C(C)C)CC2)ccc1Nc1nc(Nc2ccc(F)cc2C(=O)NC[C@@H](O)CO)c2cc[nH]c2n1 | 4.13

SMILES | inhibition [%]
CS(=O)(=O)CCNCc1cc(-c2cc3c(Nc4ccc(OCc5cccc(F)c5)c(Cl)c4)ncnc3s2)cs1 | 3.15
O=C(Nc1n[nH]c2cc(-c3ccccc3)ccc12)C1CC1 | 2.25
CNC(=O)c1cncc(/C=C/c2c(C)cccc2C)c1 | 3.13
NC(=O)Cc1ccccc1Oc1nccc(-c2c(-c3ccc(F)cc3)ncn2C2CCNCC2)n1 | 2.07
COc1ccc2cc(-c3c(-c4ccncc4)nc(-c4ccc([S+](C)[O-])cc4C)n3C)ccc2c1 (stereo not drawn) | -1.04
COc1ccc2cc(-c3c(-c4ccncc4)nc(-c4ccc(S(C)(=O)=O)cc4C)n3C)ccc2c1 | 3.89
COc1cc2ncn(-c3cc(OCc4ccccc4C(F)(F)F)c(C(C)=O)s3)c2cc1OC | 0.39
NC(=O)c1cc(-c2ccncc2)cc(-c2ccccc2)c1N | 3.97
CN(C)c1ccc2c(c1)/C(=C/Nc1ccc(S(N)(=O)=O)cc1)C(=O)N2 | 3.56
CCC(=O)Nc1ccc(C)c(-c2ccc(C(=O)NCC3CC3)cc2)c1 | 1.21
Fc1ccc(-c2c(-c3ccncc3)nc3n2CCS3)cc1 | 0.88
CN1CCN(CCCNc2nc3ccc(Oc4ccc(NC(=O)Nc5cc(C(F)(F)F)ccc5F)cc4)cc3[nH]2)CC1 | 7.84
c1ccc(-c2n[nH]cc2-c2ccnc(-c3ccc(OCCN4CCOCC4)cc3)c2)nc1 | 0.85
Fc1ccc(-c2nc3n(c2-c2ccncc2)CCS3)cc1 | 3.82
Fc1ccc(-c2ncn(CCCN3CCOCC3)c2-c2ccncc2)cc1 | 1.91
O=C(Nc1ccc(Oc2ccc3[nH]c(NC(=O)c4ccccc4)nc3c2)cc1)Nc1cc(C(F)(F)F)ccc1F | 2.85
Cc1nnc(-c2ccc(C)c(-c3ccc(C(=O)NCc4ccc(Cl)cc4)cc3)c2)o1 | 3.22

target: Calcium/calmodulin-dependent protein kinase type II subunit delta (Homo sapiens) (UniProt Q13557); conditions: at 0.1 µM;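 note: percent inhibition values are means, taken from the GSK PKIS kinase profiling set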
Sequence (Q13557 whole entry): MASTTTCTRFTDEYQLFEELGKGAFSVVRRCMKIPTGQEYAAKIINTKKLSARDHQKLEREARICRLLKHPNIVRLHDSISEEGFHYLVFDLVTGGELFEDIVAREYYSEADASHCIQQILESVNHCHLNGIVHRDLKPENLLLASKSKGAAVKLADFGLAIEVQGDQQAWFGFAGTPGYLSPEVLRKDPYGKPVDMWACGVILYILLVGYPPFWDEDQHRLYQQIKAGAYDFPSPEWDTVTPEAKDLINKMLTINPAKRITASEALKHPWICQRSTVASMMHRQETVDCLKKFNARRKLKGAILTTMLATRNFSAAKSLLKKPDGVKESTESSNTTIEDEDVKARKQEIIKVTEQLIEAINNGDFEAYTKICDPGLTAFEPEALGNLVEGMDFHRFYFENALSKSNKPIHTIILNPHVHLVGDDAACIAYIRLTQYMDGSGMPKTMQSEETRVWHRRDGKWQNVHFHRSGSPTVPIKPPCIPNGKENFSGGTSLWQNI

SMILES | inhibition [%]
COc1cc2ncn(-c3cc(OCCc4ccccc4)c(C(N)=O)s3)c2cc1OC | 2.83
NS(=O)(=O)c1ccc(N/N=C2\C(=O)Nc3ccc(C(=O)NCCCn4ccnc4)cc32)cc1 | 2.56
C/C(Nc1ccc(S(N)(=O)=O)cc1)=C1/C(=O)Nc2ccccc21 | -2.27
O=C1Nc2ccc(I)cc2C1=Cc1cc(Br)c(O)c(Br)c1 | 3.27
CN(c1ccc(NC(=O)Nc2c(Cl)cccc2Cl)cc1)c1ccnc(Nc2cccc(CS(C)(=O)=O)c2)n1 | 1.22
CN(C)CCOc1ccc(-c2cc(-c3ccc4c(c3)CCC4=NO)c(-c3ccncc3)o2)cc1 | -0.38
Cc1ccc(C(=O)NC2CCC2)cc1-c1ccc(C(=O)NCC2CC2)cc1 | 1.89
COc1ccc(-c2ccc3c(NC(=O)C4CC4)n[nH]c3n2)cc1 | 0.17
COc1ccc2ncn(-c3cc(O[C@H](C)c4ccccc4Cl)c(C(N)=O)s3)c2c1 | 2.08
NS(=O)(=O)c1ccc(Nc2cc(-c3ccc(O)c(F)c3)n[nH]2)cc1 | -3.72
COc1ccc(C2=C(N3CCc4ccccc43)C(=O)NC2=O)cc1 | 4.35
COc1cc2ncn(-c3cc(OCc4cccs4)c(C(N)=O)s3)c2cc1OC | 0.52
O=C(Nc1n[nH]c2nc(-c3ccc(O)cc3)c(Br)cc12)C1CC1 | 6.47
COc1cc(Nc2ncc3c(C)nc(-c4cccc(Oc5ccccc5)c4)n3n2)cc(OC)c1OC | 3.36
COc1cccc(/C=N/Nc2ncnc3c2cnn3-c2cccc(OC)c2)c1 | 3.36
COc1cc(Nc2ncc(-c3ccccc3)o2)cc(OC)c1OC | -2.56
COc1cc(N2CCN(C(C)C)CC2)ccc1Nc1nc(Nc2ccc(F)cc2C(=O)NC[C@@H](O)CO)c2cc[nH]c2n1 | 3.45

SMILES | inhibition [%]
CS(=O)(=O)CCNCc1cc(-c2cc3c(Nc4ccc(OCc5cccc(F)c5)c(Cl)c4)ncnc3s2)cs1 | 4.55
O=C(Nc1n[nH]c2cc(-c3ccccc3)ccc12)C1CC1 | 3.79
CNC(=O)c1cncc(/C=C/c2c(C)cccc2C)c1 | 1.04
NC(=O)Cc1ccccc1Oc1nccc(-c2c(-c3ccc(F)cc3)ncn2C2CCNCC2)n1 | 2.62
COc1ccc2cc(-c3c(-c4ccncc4)nc(-c4ccc([S+](C)[O-])cc4C)n3C)ccc2c1 (stereo not drawn) | -0.62
COc1ccc2cc(-c3c(-c4ccncc4)nc(-c4ccc(S(C)(=O)=O)cc4C)n3C)ccc2c1 | 3.49
COc1cc2ncn(-c3cc(OCc4ccccc4C(F)(F)F)c(C(C)=O)s3)c2cc1OC | 0.61
NC(=O)c1cc(-c2ccncc2)cc(-c2ccccc2)c1N | 4.41
CN(C)c1ccc2c(c1)/C(=C/Nc1ccc(S(N)(=O)=O)cc1)C(=O)N2 | 2.54
CCC(=O)Nc1ccc(C)c(-c2ccc(C(=O)NCC3CC3)cc2)c1 | 2.68
Fc1ccc(-c2c(-c3ccncc3)nc3n2CCS3)cc1 | 1.78
CN1CCN(CCCNc2nc3ccc(Oc4ccc(NC(=O)Nc5cc(C(F)(F)F)ccc5F)cc4)cc3[nH]2)CC1 | 3.68
c1ccc(-c2n[nH]cc2-c2ccnc(-c3ccc(OCCN4CCOCC4)cc3)c2)nc1 | -1.29
Fc1ccc(-c2nc3n(c2-c2ccncc2)CCS3)cc1 | 4.18
Fc1ccc(-c2ncn(CCCN3CCOCC3)c2-c2ccncc2)cc1 | 1.48
O=C(Nc1ccc(Oc2ccc3[nH]c(NC(=O)c4ccccc4)nc3c2)cc1)Nc1cc(C(F)(F)F)ccc1F | 2.01
Cc1nnc(-c2ccc(C)c(-c3ccc(C(=O)NCc4ccc(Cl)cc4)cc3)c2)o1 | 2.75
